PubChem BioAssay AID743279 (National Center for Advancing Translational Sciences (NCATS), 2014)
The whole screen tested about 360,000 compounds, of which about 17,000 (4.7%) were called active. Roughly 5% stayed inconclusive and do not appear here. Rule as the data show it: active = activity change below about -50%; inconclusive = mostly about -30% to -49%; inactive = weaker than that. The sample as a whole holds a higher share of actives than the screen did.

experiment: qHTS for Inhibitors of Inflammasome Signaling: IL-1-beta AlphaLISA Primary Screen; settings: THP-1 LPS/ATP IL-1B secretion, 16 h; at 57.5 µM, hits give low values
Procedure, shortened: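 THP-1 cells pretreated 1 hr with compounds (up to 57.5 uM final), then stimulated with LPS (250 ng/mL final) plus ATP (1.25 mM final); secreted IL-1B measured by AlphaLISA after 16 hr, decreased signal indicating inhibition.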
% is scaled to controls: 0 for no effect and ±100 for the full control effect.

Activity change, active:
COc1cc2c(cc1OC)C(Cc1cc(OC)c(OC)cc1[N+](=O)[O-])=NCC2 -58.9%
CN(Cc1ccccc1)C(=O)c1ccc(COc2ccccc2)cc1 -71.5%
O=C(C1=C[C@H](c2ccc(C(F)(F)F)cc2)C[C@H](OCc2ccc(CO)cc2)O1)N1CCN(Cc2ccccc2)CC1 -80.4%

Activity change, inactive:
COc1ccc(-c2cc(-c3ccc(N)cc3)nc(N)c2C#N)cc1OC 0%
COc1ccc(S(=O)(=O)N2CCN(C(=S)NCC3CCCO3)CC2)cc1OC (stereo not given) 41.3%
CCOC(=O)C1=C(C)c2ccccc2OC1(C)C(=O)OCC (stereo not given) 41.5%
COCCNc1nc(NCc2ccc(NC(C)=O)cc2)c2sccc2n1 29.5%
CC(=O)c1ccccc1NC(=O)COC(=O)C1COc2ccccc2O1 (stereo not given) 22.8%
OC(c1ccc(F)cc1)c1ncc(-c2cccc(C(F)(F)F)c2)[nH]1 (stereo not given) -20.2%
O=C1CCCN1CCCNC(=S)Nc1ccc(F)c(Cl)c1 4.41%
Cc1ccc(NC(=O)CN2CCc3ccccc3C2)cc1 7.54%
Cc1cc(C)cc(C(=O)N2CCN=C2SCc2ccc([N+](=O)[O-])cc2)c1 7.28%
O=C(c1cn2ccccc2n1)N1CCc2c([nH]c3ccccc23)C1c1ccccn1 (stereo not given) -15.2%
O=C(COC(=O)c1ccc[nH]c1=O)Nc1ccc2c(c1)OC(F)(F)O2 23.1%
CCOC(=O)N1CCN(C(=O)C[C@@H]2C[C@@]3(C(=O)OC)CC(C)(C)CC=C3N(Cc3ccco3)C2=O)CC1 5.52%
CCCCNS(=O)(=O)CCNCc1ccccc1OC 3.56%
O=C(/C=C/NNC(=O)c1cccc(Br)c1)c1ccccc1 -15.9%
C[C@@H]1NS(=O)(=O)c2cc(Cl)ccc2O[C@@H]1c1ccccc1 -5.88%
CCN(CC)CCCNC(=O)Cn1cnc2sc(C)c(S(=O)(=O)N3CCN(c4ncccn4)CC3)c2c1=O 18.1%
O=C(Cn1cc(C(=O)C2CC2)c2ccccc21)Nc1ccccc1Cl -2.81%
CCc1ccccc1NC(=O)CSc1nnc([C@@H](NC(=O)OC(C)(C)C)C(C)CC)o1 (stereo not given in full) 9.72%
CN1CN(C)c2ccc([N+](=O)[O-])c3cccc1c23 -18.1%
Cc1noc(C)c1NC(=O)N(C)C[C@@H]1Oc2cc(Br)ccc2S(=O)(=O)N([C@@H](C)CO)C[C@H]1C -11.1%
O=C(O)C1CCCN1c1nc(Cl)ccc1[N+](=O)[O-] (stereo not given) -1.43%
N#Cc1ccc(OCC(=O)NC(=O)NC2CCS(=O)(=O)C2)cc1 (stereo not given) -12.4%
